The source made the active and inactive calls. How the source made its calls: active means hit-call score of the fitted dose curve at least 0.9, where 1 is the maximum; inactive means score below 0.9.
Assays:
[1] = molecular target: Bile acid receptor (Homo sapiens) (UniProt Q96RI1); assay: ATG_IR1_CIS: Attagene CIS-FACTORIAL HepG2 Assay for human Nuclear Receptor Subfamily 1 Group H Member 4 (NR1H4), IR1 submotif (AID 2282946); settings: IR1 reporter transcription, actives raise or lower the signal
Sequence of Bile acid receptor (Homo sapiens) (Q96RI1 whole entry, looked up): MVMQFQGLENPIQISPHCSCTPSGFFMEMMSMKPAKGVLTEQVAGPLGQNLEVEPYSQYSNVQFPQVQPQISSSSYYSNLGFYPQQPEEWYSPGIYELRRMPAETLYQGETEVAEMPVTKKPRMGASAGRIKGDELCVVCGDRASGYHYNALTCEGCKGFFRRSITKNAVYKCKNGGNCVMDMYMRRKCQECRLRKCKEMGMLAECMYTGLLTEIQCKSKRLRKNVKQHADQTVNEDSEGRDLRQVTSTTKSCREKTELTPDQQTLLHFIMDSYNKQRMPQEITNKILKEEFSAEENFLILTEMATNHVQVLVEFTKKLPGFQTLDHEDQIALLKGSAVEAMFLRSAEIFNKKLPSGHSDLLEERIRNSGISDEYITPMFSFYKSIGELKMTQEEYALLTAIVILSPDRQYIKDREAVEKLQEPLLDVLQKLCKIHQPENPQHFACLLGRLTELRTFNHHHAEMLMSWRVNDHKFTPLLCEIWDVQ
Method in brief: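 Readout: reporter transcript levels by RT-PCR with fluorescent capillary electrophoresis, from HepG2 cells transiently transfected with multiplexed cis-regulated reporters and dosed 24 h. Gain- or loss-of-signal fitted versus DMSO negative control.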

[2] = ATG_GRE_CIS: Attagene CIS-FACTORIAL HepG2 Assay for human Glucocorticoid Response Elements (GRE) (AID 2282947); settings: HepG2 GRE cis-reporter, Attagene multiplex mRNA; actives raise or lower the signal
Method in brief: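 Cells (HepG2) bearing transfected cis-promoter reporter transcription units were treated with chemical for 24 hours. Reporter mRNA was measured via RT-PCR with capillary electrophoresis, and activity was fitted in both directions relative to DMSO.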

[3] = ATG_ISRE_CIS: Attagene CIS-FACTORIAL HepG2 Assay for human Interferon Regulatory Factor 1 (IRF1) binding to an Interferon-Stimulated Response Element (ISRE) (AID 2282948); settings: HepG2 ISRE cis-reporter (Attagene), mRNA transcription readout; actives raise or lower the signal
Method in brief: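 Signal reflects induction or loss of ISRE-linked reporter mRNA in transiently transfected HepG2 cells after a 24 h treatment, detected by fluorescent RT-PCR fragments on capillary electrophoresis and normalised to DMSO.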

[4] = ATG_M_32_CIS: Attagene CIS-FACTORIAL HepG2 Assay for M32 Transcription Factor (Internal Marker) (AID 2282949); settings: HepG2 Attagene cis-factorial M32 reporter, mRNA; actives raise or lower the signal;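 further: background control marker of the multiplexed CIS panel rather than a real target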
Method in brief: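 HepG2 human liver cells transiently transfected with cis-promoter-driven multiple reporter transcription units, dosed 24 h. Reporter mRNA quantified by RT-PCR, FAM-labelled primer extension, HpaI digest and capillary electrophoresis; bidirectional fit versus DMSO baseline.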

[5] = ATG_M_06_CIS: Attagene CIS-FACTORIAL HepG2 Assay for M06 Transcription Factor (Internal Marker) (AID 2282950); settings: HepG2 Attagene CIS-FACTORIAL M06 internal marker reporter; actives raise or lower the signal
Method in brief: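 Steps: transfect HepG2 with multiplexed cis-element reporter constructs; dose chemical 24 h; extract RNA with DNase treatment; reverse-transcribe, PCR-amplify, 6-FAM label, HpaI digest; separate fragments by capillary electrophoresis. Activity fitted both directions versus DMSO.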

[6] = molecular target: Hypoxia-inducible factor 1-alpha (Homo sapiens) (UniProt Q16665); assay: ATG_HIF1a_CIS: Attagene CIS-FACTORIAL HepG2 Assay for human Hypoxia Inducible Factor 1 (HIF1A) (AID 2282951); settings: HepG2 Attagene cis-factorial HIF1a reporter transcription; actives raise or lower the signal
Sequence of Hypoxia-inducible factor 1-alpha (Homo sapiens) (Q16665 whole entry, looked up): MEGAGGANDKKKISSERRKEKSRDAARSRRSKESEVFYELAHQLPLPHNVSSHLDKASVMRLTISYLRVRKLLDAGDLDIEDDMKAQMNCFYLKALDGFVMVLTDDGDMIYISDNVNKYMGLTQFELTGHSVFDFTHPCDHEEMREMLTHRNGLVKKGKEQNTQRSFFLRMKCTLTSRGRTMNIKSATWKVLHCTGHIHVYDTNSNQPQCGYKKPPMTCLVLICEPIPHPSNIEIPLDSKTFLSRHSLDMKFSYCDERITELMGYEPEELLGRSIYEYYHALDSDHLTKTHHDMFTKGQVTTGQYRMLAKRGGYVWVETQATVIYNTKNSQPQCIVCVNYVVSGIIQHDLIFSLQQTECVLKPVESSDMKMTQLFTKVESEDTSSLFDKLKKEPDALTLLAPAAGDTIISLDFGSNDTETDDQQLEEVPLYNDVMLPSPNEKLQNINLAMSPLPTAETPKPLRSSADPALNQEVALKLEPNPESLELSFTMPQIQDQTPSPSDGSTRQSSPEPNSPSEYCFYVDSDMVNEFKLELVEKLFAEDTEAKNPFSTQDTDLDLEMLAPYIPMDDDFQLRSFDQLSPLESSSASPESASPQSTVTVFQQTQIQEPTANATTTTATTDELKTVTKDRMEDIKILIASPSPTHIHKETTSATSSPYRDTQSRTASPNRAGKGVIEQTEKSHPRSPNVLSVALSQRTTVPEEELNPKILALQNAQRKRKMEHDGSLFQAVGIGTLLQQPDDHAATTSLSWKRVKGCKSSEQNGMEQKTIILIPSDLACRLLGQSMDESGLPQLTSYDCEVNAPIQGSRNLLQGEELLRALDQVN
Method in brief: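 HepG2 cells transiently transfected with multiplexed cis-promoter reporter units; reporter mRNA read 24 h after dosing by RT-PCR, 6-FAM primer-extension labelling, HpaI digestion and capillary electrophoresis. Bidirectional fit versus DMSO baseline.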

[7] = molecular target: Hepatocyte nuclear factor 6 (Homo sapiens) (UniProt Q9UBC0); assay: ATG_HNF6_CIS: Attagene CIS-FACTORIAL HepG2 Assay for human Hepatocyte Nuclear Factor 6 (HNF6) (AID 2282952); settings: HepG2 Attagene cis-factorial HNF6 reporter transcription; actives raise or lower the signal
Sequence of Hepatocyte nuclear factor 6 (Homo sapiens) (Q9UBC0 whole entry, looked up, the tested form may be a part): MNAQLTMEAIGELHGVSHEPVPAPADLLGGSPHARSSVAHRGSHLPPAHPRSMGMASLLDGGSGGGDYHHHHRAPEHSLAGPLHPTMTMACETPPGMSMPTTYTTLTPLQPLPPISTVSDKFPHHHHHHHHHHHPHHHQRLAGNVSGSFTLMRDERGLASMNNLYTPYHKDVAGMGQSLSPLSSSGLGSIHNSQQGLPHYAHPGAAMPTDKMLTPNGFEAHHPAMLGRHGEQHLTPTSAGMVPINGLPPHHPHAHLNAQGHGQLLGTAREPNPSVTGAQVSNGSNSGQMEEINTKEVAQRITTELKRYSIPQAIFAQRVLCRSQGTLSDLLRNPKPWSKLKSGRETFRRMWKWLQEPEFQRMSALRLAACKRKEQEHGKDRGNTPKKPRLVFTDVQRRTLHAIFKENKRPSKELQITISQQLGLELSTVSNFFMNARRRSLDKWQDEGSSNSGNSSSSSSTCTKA
Method in brief: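 Twenty-four-hour chemical treatment of reporter-transfected HepG2 cells precedes RNA isolation, DNase-treated reverse transcription and PCR of reporter sequences. Labelled fragments are sized by capillary electrophoresis and fitted bidirectionally versus DMSO.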

[8] = molecular target: Heat shock factor protein 1 (Homo sapiens) (UniProt Q00613); assay: ATG_HSE_CIS: Attagene CIS-FACTORIAL HepG2 Assay for human Heat Shock Transcription Factor 1 (HSE) (AID 2282953); settings: HepG2 HSE cis-reporter, Attagene RNA transcription; actives raise or lower the signal
Sequence of Heat shock factor protein 1 (Homo sapiens) (Q00613 whole entry, looked up, the tested form may be a part): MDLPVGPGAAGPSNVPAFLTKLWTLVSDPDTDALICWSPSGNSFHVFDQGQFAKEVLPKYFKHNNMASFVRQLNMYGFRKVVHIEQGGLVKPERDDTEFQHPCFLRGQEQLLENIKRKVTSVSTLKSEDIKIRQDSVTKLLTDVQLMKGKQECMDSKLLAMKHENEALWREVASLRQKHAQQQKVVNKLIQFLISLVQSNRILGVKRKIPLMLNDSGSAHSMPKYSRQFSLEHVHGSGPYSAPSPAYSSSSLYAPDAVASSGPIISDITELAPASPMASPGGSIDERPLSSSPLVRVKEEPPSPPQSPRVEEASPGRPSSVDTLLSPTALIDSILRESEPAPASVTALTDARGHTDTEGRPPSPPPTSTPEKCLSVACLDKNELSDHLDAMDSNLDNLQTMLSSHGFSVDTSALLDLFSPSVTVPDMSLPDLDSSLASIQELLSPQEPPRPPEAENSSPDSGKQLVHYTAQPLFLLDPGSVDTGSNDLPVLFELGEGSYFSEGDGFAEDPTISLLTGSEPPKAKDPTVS
Method in brief: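 Cells were transfected with cis-element-driven reporter constructs, dosed for 24 h, then total RNA was reverse-transcribed and reporter cDNA amplified, FAM-labelled and digested with HpaI. Fragments were resolved by capillary electrophoresis; gain or loss was fitted against DMSO.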

[9] = ATG_MRE_CIS: Attagene CIS-FACTORIAL HepG2 Assay for human Metal Responsive Element (MRE) (AID 2282954); settings: HepG2 MRE cis-reporter transcription, Attagene multiplex; actives raise or lower the signal
Method in brief: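 Cells were transfected with cis-promoter reporter transcription units, then dosed for 24 h. RNA was reverse-transcribed, amplified, fluorescently labelled and resolved by capillary electrophoresis, and activity was fitted in both directions relative to DMSO.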

[10] = molecular target: Paired box protein Pax-6 (Homo sapiens) (UniProt P26367); assay: ATG_Pax6_CIS: Attagene CIS-FACTORIAL HepG2 Assay for human Paired Box 6 (PAX6) (AID 2282956); settings: HepG2 CIS-FACTORIAL PAX6 reporter transcription, RNA readout; actives raise or lower the signal
Sequence of Paired box protein Pax-6 (Homo sapiens) (P26367 whole entry, looked up): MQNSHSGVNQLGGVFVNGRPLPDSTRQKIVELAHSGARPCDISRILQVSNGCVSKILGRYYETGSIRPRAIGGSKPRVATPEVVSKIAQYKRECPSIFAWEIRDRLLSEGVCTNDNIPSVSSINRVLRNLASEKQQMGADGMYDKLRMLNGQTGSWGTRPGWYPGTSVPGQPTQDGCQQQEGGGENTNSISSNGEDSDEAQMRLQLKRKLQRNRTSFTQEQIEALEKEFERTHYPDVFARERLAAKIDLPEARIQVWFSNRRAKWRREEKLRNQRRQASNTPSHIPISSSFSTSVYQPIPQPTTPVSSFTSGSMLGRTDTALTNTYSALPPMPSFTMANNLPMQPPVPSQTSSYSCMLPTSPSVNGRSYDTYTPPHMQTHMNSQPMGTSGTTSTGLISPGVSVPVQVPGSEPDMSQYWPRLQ
Method in brief: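 Values derive from bidirectional curve fitting of reporter mRNA signal relative to DMSO. HepG2 cells bearing transfected cis-regulated MRTUs were exposed for 24 h; transcripts were read by RT-PCR and capillary electrophoresis.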

[11] = ATG_PXRE_CIS: Attagene CIS-FACTORIAL HepG2 Assay for human Pregnane X Receptor Element (PXRE) (AID 2282957); settings: HepG2 Attagene CIS-FACTORIAL PXRE reporter, mRNA; actives raise or lower the signal
Method in brief: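 Bidirectional activity, baselined to DMSO, derived from reporter mRNA fluorescence (RT-PCR plus capillary electrophoresis) in HepG2 cells bearing cis-promoter reporter units, 24 h exposure.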

[12] = ATG_PPRE_CIS: Attagene CIS-FACTORIAL HepG2 Assay for human Peroxisome Proliferator-activated Response Element (PPRE) (AID 2282958); settings: HepG2 PPRE cis-element reporter, Attagene transcription factor profiling; actives raise or lower the signal
Method in brief: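 HepG2 cells transiently transfected with multiplexed cis-element reporter units measure endogenous transcription factor activity. After 24 h compound exposure, reporter mRNA is quantified by RT-PCR, 6-FAM labeling, HpaI digestion and capillary electrophoresis; bidirectional fits are made against DMSO baseline.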

[13] = ATG_RORE_CIS: Attagene CIS-FACTORIAL HepG2 Assay for human RAR-related Orphan Receptor Element (RORE) (AID 2282959); settings: HepG2 Attagene cis-factorial RORE reporter, mRNA; actives raise or lower the signal
Method in brief: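 HepG2 cells transiently transfected with multiple cis-element reporter transcription units, exposed to chemical for 24 h. Reporter mRNA quantified by RT-PCR, 6-FAM primer-extension labeling, HpaI digestion and capillary electrophoresis; bidirectional fit versus DMSO baseline.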

[14] = ATG_Sox_CIS: Attagene CIS-FACTORIAL HepG2 Assay for human SRY-box transcription factor (SOX) (AID 2282960); settings: HepG2 Attagene cis-factorial SOX reporter, mRNA; actives raise or lower the signal
Method in brief: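 HepG2 cells transiently transfected with cis-element-driven multiple reporter transcription units, dosed 24 h; reporter mRNA measured by RT-PCR, FAM labelling, HpaI digestion and capillary electrophoresis. Bidirectional fit versus DMSO baseline.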

[15] = molecular target: Transcription factor Sp1 (Homo sapiens) (UniProt P08047); assay: ATG_Sp1_CIS: Attagene CIS-FACTORIAL HepG2 Assay for human Specificity Protein 1 (Sp1) (AID 2282961); settings: HepG2 Sp1 cis-reporter transcription, actives raise or lower the signal
Sequence of Transcription factor Sp1 (Homo sapiens) (P08047 whole entry, looked up): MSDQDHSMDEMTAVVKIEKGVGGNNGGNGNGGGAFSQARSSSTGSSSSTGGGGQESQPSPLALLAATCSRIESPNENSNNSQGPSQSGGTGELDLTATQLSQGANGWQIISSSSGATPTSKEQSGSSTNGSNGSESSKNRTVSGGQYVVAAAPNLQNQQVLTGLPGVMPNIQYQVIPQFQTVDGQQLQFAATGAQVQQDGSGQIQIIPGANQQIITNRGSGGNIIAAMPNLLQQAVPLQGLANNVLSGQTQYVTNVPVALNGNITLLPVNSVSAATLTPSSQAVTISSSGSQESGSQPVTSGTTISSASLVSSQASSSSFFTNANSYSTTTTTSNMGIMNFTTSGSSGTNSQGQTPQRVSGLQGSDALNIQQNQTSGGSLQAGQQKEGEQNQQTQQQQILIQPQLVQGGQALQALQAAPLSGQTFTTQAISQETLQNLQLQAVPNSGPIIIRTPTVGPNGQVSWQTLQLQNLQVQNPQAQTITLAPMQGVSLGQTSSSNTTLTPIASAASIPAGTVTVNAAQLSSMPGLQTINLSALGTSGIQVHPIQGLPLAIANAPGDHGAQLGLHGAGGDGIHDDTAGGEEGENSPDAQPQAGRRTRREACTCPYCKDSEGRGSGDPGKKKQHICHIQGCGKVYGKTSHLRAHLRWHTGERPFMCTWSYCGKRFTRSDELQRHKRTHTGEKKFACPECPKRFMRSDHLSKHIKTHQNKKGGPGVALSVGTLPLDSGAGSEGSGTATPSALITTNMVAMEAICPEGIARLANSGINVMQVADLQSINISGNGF
Method in brief: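 HepG2 cells transiently transfected with multiple reporter transcription units driven by cis-regulatory elements; Sp1-responsive reporter mRNA measured 24 h after dosing by RT-PCR and capillary electrophoresis fluorescence, fitted bidirectionally against DMSO baseline.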

[16] = ATG_SREBP_CIS: Attagene CIS-FACTORIAL HepG2 Assay for human Sterol Regulatory Element Binding (SREBP) (AID 2282962); settings: HepG2 Attagene cis-factorial SREBP reporter, mRNA; actives raise or lower the signal
Method in brief: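 Values derive from bidirectional curve fitting with DMSO as baseline. The underlying measurement is reporter mRNA from cis-element-regulated units in transiently transfected HepG2, quantified by RT-PCR and capillary electrophoresis after 24 h exposure.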

[17] = molecular target: Signal transducer and activator of transcription 3 (Homo sapiens) (UniProt P40763); assay: ATG_STAT3_CIS: Attagene CIS-FACTORIAL HepG2 Assay for human Signal Transducer and Activator of Transcription 3 (STAT3) (AID 2282963); settings: HepG2, Attagene cis-factorial STAT3 reporter transcription; actives raise or lower the signal
Sequence of Signal transducer and activator of transcription 3 (Homo sapiens) (P40763 whole entry, looked up): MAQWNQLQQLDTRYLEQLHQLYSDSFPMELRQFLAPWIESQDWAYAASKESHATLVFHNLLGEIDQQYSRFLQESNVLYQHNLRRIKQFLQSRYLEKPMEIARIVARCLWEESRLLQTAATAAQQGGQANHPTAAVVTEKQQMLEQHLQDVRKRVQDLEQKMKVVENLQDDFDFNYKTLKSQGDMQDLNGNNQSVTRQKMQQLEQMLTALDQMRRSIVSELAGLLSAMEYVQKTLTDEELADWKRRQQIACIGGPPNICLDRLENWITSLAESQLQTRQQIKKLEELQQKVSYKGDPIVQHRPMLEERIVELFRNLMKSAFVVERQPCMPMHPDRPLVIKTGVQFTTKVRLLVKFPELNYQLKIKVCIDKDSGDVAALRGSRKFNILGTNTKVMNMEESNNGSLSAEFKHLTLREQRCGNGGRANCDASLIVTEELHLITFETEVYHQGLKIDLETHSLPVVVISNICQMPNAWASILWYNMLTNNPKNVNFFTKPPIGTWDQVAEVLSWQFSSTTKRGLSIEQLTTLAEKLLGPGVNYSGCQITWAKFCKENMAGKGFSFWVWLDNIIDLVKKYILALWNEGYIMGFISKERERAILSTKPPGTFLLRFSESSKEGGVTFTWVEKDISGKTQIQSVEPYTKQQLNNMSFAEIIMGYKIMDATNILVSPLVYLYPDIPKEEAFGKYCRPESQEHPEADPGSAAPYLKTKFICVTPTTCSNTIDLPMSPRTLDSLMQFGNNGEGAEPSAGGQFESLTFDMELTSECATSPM
Method in brief: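 HepG2, MRTU-transfected, 24 h dosing. RNA → RT → PCR → FAM label → HpaI → CE. Bidirectional fit vs DMSO.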

[18] = ATG_TA_CIS: Attagene CIS-FACTORIAL HepG2 Assay for human TA Basal Promoter (AID 2282964); settings: HepG2 Attagene CIS-factorial TA basal promoter reporter; actives raise or lower the signal
Method in brief: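 Steps: transfect HepG2 with MRTUs; dose 24 h; isolate RNA, DNase-treat, reverse-transcribe; PCR and FAM-label reporter cDNA; digest with HpaI 2h at 37 C; run capillary electrophoresis. Activity fitted both directions against DMSO.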

[19] = ATG_PBREM_CIS: Attagene CIS-FACTORIAL HepG2 Assay for human Phenobarbital-responsive Enhancer Module (PBREM) (AID 2282955); settings: HepG2 PBREM cis-reporter, Attagene multiplexed transcription; actives raise or lower the signal
Method in brief: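 HepG2 cells transiently transfected with multiple cis-regulated reporter transcription units; endogenous factor activity at the PBREM element measured as reporter mRNA 24 h after dosing, via RT-PCR and capillary electrophoresis of fluorescent fragments; bidirectional fitting versus DMSO.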

Measured: AC50

CC(=O)CCC(C)C
active: [11] 52.9 µM
not listed: [19]
inactive: all other assays above

OCC(F)(F)C(F)(F)C(F)(F)C(F)(F)C(F)(F)C(F)(F)CO
not listed: [11]
inactive: all other assays above

CCCCCCCCCc1ccc(OCCO)cc1
active: [2] 19.2 µM | [3] 18.7 µM | [4] 21.7 µM | [6] 13.3 µM | [8] 16.8 µM | [9] 13.3 µM | [10] 24.3 µM | [11] 0.64 µM | [15] 13.3 µM | [16] 3.56 µM | [17] 19.5 µM
inactive: [1] | [5] | [19] | [12] | [13] | [14] | [18]

N#CCCOCCC#N
inactive: all assays above

O=S(=O)(OCC(F)(F)F)C(F)(F)C(F)(F)C(F)(F)C(F)(F)F
active: [3] 63.2 µM
inactive: all other assays above

O=C1C=CC(=O)N1c1ccccc1
not listed: [7] | [8] | [11]
inactive: all other assays above

CCOC(C=C(C)CCC=C(C)C)OCC
active: [11] 31.2 µM | [13] 38.3 µM
not listed: [8]
inactive: all other assays above

O=C(O)CCC(F)(F)C(F)(F)C(F)(F)C(F)(F)C(F)(F)C(F)(F)C(F)(F)F
active: [3] 150 µM | [12] 64.4 µM
not listed: [8]
inactive: all other assays above

Cc1cccc(C)n1
not listed: [8] | [19]
inactive: all other assays above

F[Si-2](F)(F)(F)(F)F
not listed: [8]
inactive: all other assays above

CCC/C=C/CO
not listed: [7] | [8]
inactive: all other assays above

COC(F)(C(F)F)C(F)(F)F (stereo not given)
not listed: [8]
inactive: all other assays above

CC1=CCC2C(=O)OC(=O)C2C1 (stereo not given)
not listed: [19]
inactive: all other assays above

CC(C)(C)c1cc(CCC(=O)NCCCCCCNC(=O)CCc2cc(C(C)(C)C)c(O)c(C(C)(C)C)c2)cc(C(C)(C)C)c1O
not listed: [11]
inactive: all other assays above

— PubChem BioAssay (EPA / NIEHS)
